# In the supplement of paper PMC8728848:
# Shown is part of a subset that was picked to be rich in the strongest signals.
# Experiments:
# Assay in all cases: glycan array binding signal (z-score within array); higher = stronger binding
# Conditions in all cases: glycan notation: IUPAC condensed, linker removed
# [1] = target: Fuc(a1-2)Gal(b1-3)GalNAc(a1-3)[Fuc(a1-2)]Gal(b1-4)GlcNAc
# How it was run: (§1)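 The binding signal is a Z-score computed within each array and averaged over linkers. Arrays of the same protein sequence at different concentrations or buffers were also averaged together. Data originate from 3228 arrays in the Consortium for Functional Glycomics database, kept only where the protein sequence was available.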
# [2] = target: Fuc(a1-2)Gal(b1-3)GlcNAc(b1-3)GalNAc
# How it was run: as §1
# [3] = target: Fuc(a1-2)Gal(b1-3)GlcNAc(b1-3)[Neu5Ac(a2-6)Gal(b1-4)GlcNAc(b1-6)]Gal(b1-4)Glc
# How it was run: as §1
# [4] = target: Fuc(a1-2)Gal(b1-3)[Fuc(a1-4)]GlcNAc
# How it was run: as §1
# [5] = target: Fuc(a1-2)Gal(b1-4)GlcNAc(b1-2)Man(a1-3)[Fuc(a1-2)Gal(b1-4)GlcNAc(b1-2)Man(a1-6)]Man(b1-4)GlcNAc(b1-4)[Fuc(a1-6)]GlcNAc
# How it was run: as §1
# [6] = target: Fuc(a1-2)Gal(b1-4)GlcNAc(b1-2)[Fuc(a1-2)Gal(b1-4)GlcNAc(b1-4)]Man(a1-3)[Fuc(a1-2)Gal(b1-4)GlcNAc(b1-2)Man(a1-6)]Man(b1-4)GlcNAc(b1-4)GlcNAc
# How it was run: as §1
# [7] = target: Fuc(a1-2)Gal(b1-4)GlcNAc(b1-3)Gal(b1-4)GlcNAc(b1-2)Man(a1-3)[Fuc(a1-2)Gal(b1-4)GlcNAc(b1-3)Gal(b1-4)GlcNAc(b1-2)Man(a1-6)]Man(b1-4)GlcNAc(b1-4)GlcNAc
# How it was run: as §1
# [8] = target: Fuc(a1-2)Gal(b1-4)GlcNAc6S
# How it was run: as §1
# [9] = target: Fuc(a1-2)Gal(b1-4)[Fuc(a1-3)]GlcNAc(b1-3)Gal(b1-4)[Fuc(a1-3)]GlcNAc
# How it was run: as §1
# [10] = target: Fuc(a1-2)Gal(b1-4)[Fuc(a1-3)]GlcNAc(b1-3)Gal(b1-4)[Fuc(a1-3)]GlcNAc(b1-3)Gal(b1-4)[Fuc(a1-3)]GlcNAc
# How it was run: as §1
# Fuc(a1-2)[Gal(a1-3)]Gal = target: Fuc(a1-2)[Gal(a1-3)]Gal
# How it was run: as §1
# [11] = target: Fuc(a1-2)[Gal(a1-3)]Gal(b1-3)GlcNAc(b1-6)GalNAc
# How it was run: as §1
# [12] = target: Fuc(a1-2)[Gal(a1-3)]Gal(b1-4)GlcNAc
# How it was run: as §1
# [13] = target: Fuc(a1-2)[GalNAc(a1-3)]Gal(b1-3)GlcNAc(b1-6)GalNAc
# How it was run: as §1
# [14] = target: Fuc(a1-2)[GalNAc(a1-3)]Gal(b1-4)GlcNAc(b1-3)Gal(b1-4)GlcNAc(b1-3)Gal(b1-4)GlcNAc
# How it was run: as §1
# [15] = target: Fuc(a1-3)[Gal(b1-4)]GlcNAc(b1-3)Gal(b1-4)[Fuc(a1-3)]GlcNAc(b1-3)Gal(b1-4)[Fuc(a1-3)]GlcNAc
# How it was run: as §1
# [16] = target: Fuc(a1-3)[GalNAc(b1-4)]GlcNAc
# How it was run: as §1
# Gal(a1-3)Gal = target: Gal(a1-3)Gal
# How it was run: as §1
# [17] = target: Gal(a1-3)Gal(b1-3)[Fuc(a1-4)]GlcNAc(b1-2)Man(a1-3)[Gal(a1-3)Gal(b1-3)[Fuc(a1-4)]GlcNAc(b1-2)Man(a1-6)]Man(b1-4)GlcNAc(b1-4)GlcNAc
# How it was run: as §1
# Gal(a1-4)Gal(b1-4)Glc = target: Gal(a1-4)Gal(b1-4)Glc
# How it was run: as §1
# [18] = target: Gal(a1-4)Gal(b1-4)GlcNAc(b1-3)Gal(b1-4)Glc
# How it was run: as §1
# Gal(b1-3)Gal(b1-4)GlcNAc = target: Gal(b1-3)Gal(b1-4)GlcNAc
# How it was run: as §1
# [19] = target: Gal(b1-3)GalNAc(a1-3)[Fuc(a1-2)]Gal(b1-4)Glc
# How it was run: as §1
# [20] = target: Gal(b1-3)GlcNAc(b1-2)Man(a1-3)[Gal(b1-3)GlcNAc(b1-2)Man(a1-6)]Man(b1-4)GlcNAc(b1-4)[Fuc(a1-6)]GlcNAc
# How it was run: as §1
# [21] = target: Gal(b1-3)GlcNAc(b1-2)Man(a1-3)[GlcNAc(b1-4)][Gal(b1-3)GlcNAc(b1-2)Man(a1-6)]Man(b1-4)GlcNAc(b1-4)GlcNAc
# How it was run: as §1
# Gal(b1-4)GlcNAc(b1-2)Man = target: Gal(b1-4)GlcNAc(b1-2)Man
# How it was run: as §1
# [22] = target: Gal(b1-4)GlcNAc(b1-2)Man(a1-3)[GlcNAc(b1-2)Man(a1-6)]Man(b1-4)GlcNAc(b1-4)GlcNAc
# How it was run: as §1
# [23] = target: Gal(b1-4)GlcNAc(b1-3)Gal(b1-3)GalNAc
# How it was run: as §1
# Gal3S6S(b1-4)GlcNAc = target: Gal3S6S(b1-4)GlcNAc
# How it was run: as §1
# [24] = target: GalNAc(b1-4)GlcNAc(b1-3)GalNAc(b1-4)GlcNAc
# How it was run: as §1
# GlcA(b1-3)Gal = target: GlcA(b1-3)Gal
# How it was run: as §1
# [25] = target: GlcNAc(a1-4)Gal(b1-4)GlcNAc(b1-3)Gal(b1-4)Glc
# How it was run: as §1
# [26] = target: GlcNAc(b1-2)Man(a1-3)[GlcNAc(b1-4)][GlcNAc(b1-2)Man(a1-6)]Man(b1-4)GlcNAc(b1-4)GlcNAc
# How it was run: as §1
# [27] = target: GlcNAc(b1-2)[GlcNAc(b1-6)]Man(a1-6)[GlcNAc(b1-2)Man(a1-3)]Man(b1-4)GlcNAc(b1-4)[Fuc(a1-6)]GlcNAc
# How it was run: as §1
# [28] = target: GlcNAc(b1-3)Gal(b1-4)GlcNAc(b1-3)Gal(b1-4)GlcNAc(b1-2)Man(a1-3)[GlcNAc(b1-3)Gal(b1-4)GlcNAc(b1-3)Gal(b1-4)GlcNAc(b1-2)Man(a1-6)]Man(b1-4)GlcNAc(b1-4)GlcNAc
# How it was run: as §1
# GlcNAc(b1-3)Man = target: GlcNAc(b1-3)Man
# How it was run: as §1
# Kdn(a2-3)Gal(b1-4)GlcNAc = target: Kdn(a2-3)Gal(b1-4)GlcNAc
# How it was run: as §1
# [29] = target: Man(a1-2)Man(a1-3)[Man(a1-2)Man(a1-6)]Man(a1-6)[Man(a1-2)Man(a1-2)Man(a1-3)]Man
# How it was run: as §1
# [30] = target: Neu5Ac(a2-3)Gal(b1-3)GalNAc
# How it was run: as §1
# [31] = target: Neu5Ac(a2-3)Gal(b1-3)[Fuc(a1-4)]GlcNAc(b1-3)Gal(b1-3)[Fuc(a1-4)]GlcNAc
# How it was run: as §1
# [32] = target: Neu5Ac(a2-3)Gal(b1-3)[Neu5Ac(a2-6)]GalNAc
# How it was run: as §1
# [33] = target: Neu5Ac(a2-3)Gal(b1-4)GlcNAc(b1-3)Gal(b1-4)GlcNAc(b1-3)[Neu5Ac(a2-3)Gal(b1-4)GlcNAc(b1-3)Gal(b1-4)GlcNAc(b1-6)]GalNAc
# How it was run: as §1
# [34] = target: Neu5Ac(a2-3)Gal(b1-4)GlcNAc(b1-3)[Neu5Ac(a2-3)Gal(b1-4)GlcNAc(b1-6)]GalNAc
# How it was run: as §1
# [35] = target: Neu5Ac(a2-3)Gal(b1-4)[Fuc(a1-3)]GlcNAc(b1-6)[Neu5Ac(a2-3)Gal(b1-3)]GalNAc
# How it was run: as §1
# [36] = target: Neu5Ac(a2-3)Gal(b1-4)[Fuc(a1-3)]GlcNAc6S
# How it was run: as §1
# [37] = target: Neu5Ac(a2-3)GalNAc(b1-4)GlcNAc
# How it was run: as §1
# [38] = target: Neu5Ac(a2-6)Gal(b1-4)GlcNAc
# How it was run: as §1
# [39] = target: Neu5Ac(a2-6)Gal(b1-4)GlcNAc(b1-2)Man(a1-3)[Neu5Ac(a2-3)Gal(b1-4)GlcNAc(b1-2)Man(a1-6)]Man(b1-4)GlcNAc(b1-4)GlcNAc
# How it was run: as §1
binder,measurement,setting,value
LecB PA14 (Pseudomonas aeruginosa) (protein) MATQGVFTLPANTQFGVTAFANSAGTQTVNVQVNNETVATFTGQSTNNAIIGSKVLNSGGGGKVQILVSVNGRSSDLVSAQVILANELNFALVGSEDSTDNDYNDAVVVINWPLG,glycan array binding signal (z-score),[1],0.586
same,glycan array binding signal (z-score),[2],0.422
same,glycan array binding signal (z-score),[3],0.308
same,glycan array binding signal (z-score),[4],2.93
same,glycan array binding signal (z-score),[5],2.75
same,glycan array binding signal (z-score),[6],4.68
same,glycan array binding signal (z-score),[7],7.45
same,glycan array binding signal (z-score),[8],-0.469
same,glycan array binding signal (z-score),[9],10.2
same,glycan array binding signal (z-score),[10],7.29
same,glycan array binding signal (z-score),Fuc(a1-2)[Gal(a1-3)]Gal,-0.002
same,glycan array binding signal (z-score),[11],-0.543
same,glycan array binding signal (z-score),[12],-0.7
same,glycan array binding signal (z-score),[13],-0.191
same,glycan array binding signal (z-score),[14],-0.182
same,glycan array binding signal (z-score),[15],4.17
same,glycan array binding signal (z-score),[16],5.42
same,glycan array binding signal (z-score),Gal(a1-3)Gal,-0.72
same,glycan array binding signal (z-score),[17],2.54
same,glycan array binding signal (z-score),Gal(a1-4)Gal(b1-4)Glc,-0.633
same,glycan array binding signal (z-score),[18],0.061
same,glycan array binding signal (z-score),Gal(b1-3)Gal(b1-4)GlcNAc,-0.517
same,glycan array binding signal (z-score),[19],-0.227
same,glycan array binding signal (z-score),[20],0.647
same,glycan array binding signal (z-score),[21],0.447
same,glycan array binding signal (z-score),Gal(b1-4)GlcNAc(b1-2)Man,-0.837
same,glycan array binding signal (z-score),[22],0.016
same,glycan array binding signal (z-score),[23],-0.179
same,glycan array binding signal (z-score),Gal3S6S(b1-4)GlcNAc,-0.745
same,glycan array binding signal (z-score),[24],-0.272
same,glycan array binding signal (z-score),GlcA(b1-3)Gal,0.136
same,glycan array binding signal (z-score),[25],-0.506
same,glycan array binding signal (z-score),[26],-0.629
same,glycan array binding signal (z-score),[27],-0.125
same,glycan array binding signal (z-score),[28],0.43
same,glycan array binding signal (z-score),GlcNAc(b1-3)Man,-0.123
same,glycan array binding signal (z-score),Kdn(a2-3)Gal(b1-4)GlcNAc,-0.618
same,glycan array binding signal (z-score),[29],5.22
same,glycan array binding signal (z-score),[30],-0.314
same,glycan array binding signal (z-score),[31],3.3
same,glycan array binding signal (z-score),[32],-0.618
same,glycan array binding signal (z-score),[33],-0.427
same,glycan array binding signal (z-score),[34],-0.521
same,glycan array binding signal (z-score),[35],-0.054
same,glycan array binding signal (z-score),[36],0.335
same,glycan array binding signal (z-score),[37],-0.298
same,glycan array binding signal (z-score),[38],-0.39
same,glycan array binding signal (z-score),[39],-0.741
